Data reported in PubChem BioAssay (NCATS).
Several values for one entry are separate records, joined by “and”; a condition that tells them apart may be missing. Equal values may be shown once. Inconclusive results are not listed. Activity calls are given as the source filed them. Unless noted, calls come from the whole dose curve; as a rule, active = well fitted curve in the direction sought with a large enough effect; inconclusive = small, poorly fitted or top-dose-only effect, or another doubt; inactive = no such curve, though single readings can be large; an effect the other way counts as inactive or inconclusive.

How the values were obtained:
[1] = qHTS for Inhibitors of Plasmodium falciparum (DD2) proliferation (AID 504314);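 note: parasite DNA measured by SYBR Green fluorescence after red cell lysis; plate controls were DMSO vehicle for no effect and artemisinin wells for full effect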
Procedure, shortened: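 SYBR Green DNA-fluorescence growth assay: infected RBCs at 0.3% parasitemia, 2.5% hematocrit, 72 h compound exposure, 37C, 5% CO2; overnight lysis with dye at RT; normalized to 0.29 uM artemisinin and vehicle.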

[2] = qHTS for Inhibitors of Plasmodium falciparum (7G8) proliferation (AID 504316);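 note: 0% = DMSO vehicle and -100% = 0.29 µM artemisinin full kill; nearly all actives have a fitted effect of over 65% in size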
Procedure, shortened: (§1)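 Parasite growth measured as SYBR Green DNA fluorescence (ex 485, em 535 nm) after overnight lysis following 72 h culture at 37 °C, 0.3% parasitemia, 2.5% hematocrit. Values normalized against DMSO and 0.29 uM artemisinin controls, with plate-stack correction.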

[3] = qHTS for Inhibitors of Plasmodium falciparum (HB3) proliferation (AID 504318);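 note: 0% = DMSO vehicle and -100% = artemisinin control; nearly all actives have a fitted effect of over 60% in size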
Procedure, shortened: as §1

[4] = qHTS for Inhibitors of Plasmodium falciparum (CP250) proliferation (AID 504320);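 note: plate controls were DMSO vehicle for no effect and 0.29 µM artemisinin control for full effect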
Procedure, shortened: as §1

[5] = AP1 Signaling Pathway (AID 357; active = well fitted curve in either direction with a large enough effect, not every such curve was filed as active;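 note: ME-180 reporter cells stimulated with EGF at its EC50 level; % is set by controls: 0 for no effect and ±100 for the full control effect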)
Procedure, shortened: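 A ratiometric CCF4 readout (405 nm excitation; 460 and 530 nm emission) quantified AP-1-driven beta-lactamase in ME-180 cells after 5 h with compound and EC50 EGF; AC50 values were derived for activators and inhibitors.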

[6] = NFAT Signaling Pathway (AID 444; active = well fitted curve in either direction with a large enough effect, not every such curve was filed as active;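 note: carbachol stimulus at about its EC50 of 1 µM final; % is set by controls: 0 for no effect and ±100 for the full control effect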); settings: Jurkat NFAT-bla M1, carbachol, beta-lactamase ratio, 5 h; at 17.2 µM (top of the series)
Procedure, shortened: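 Jurkat cells carrying an NFAT-driven β-lactamase reporter and co-transfected muscarinic M1 receptor were treated with compound plus carbachol (1 uM final, an EC50 level) for 5 h at 37 °C. CCF4 loading followed for 1 h at RT; 460/530 nm ratio gave %activity.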

[7] = Stat Signaling Pathway (AID 446; active = well fitted curve in either direction with a large enough effect, not every such curve was filed as active;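 note: ME-180 cervical cancer cells given 40 pM IL-6 alongside compound; SIE-controlled beta-lactamase reporter measured as 460/530 nm FRET emission ratio; % is set by controls: 0 for no effect and ±100 for the full control effect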)
Procedure, shortened: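 Emission at 460 and 530 nm (excitation 405 nm) reports SIE-controlled beta-lactamase in ME-180 cells. Cells received compound with 40 pM IL-6 for 5 hrs at 37 C; data scaled between 300 pM IL-6 and 125 nM JAK-inhibitor controls.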

[8] = target: Mitogen-activated protein kinase 10 (Mus musculus) (UniProt Q61831); experiment: JNK3 AlphaScreen Assay (AID 530; active = well fitted curve in either direction with a large enough effect, not every such curve was filed as active;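 note: kinase came from lysate of stimulated human HepG2 cells; signal reports phosphorylation of biotinylated GST-cJun 1-79 at Ser73 with 10 µM ATP; % is set by controls: 0 for no effect and ±100 for the full control effect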)
Procedure, shortened: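 Biotinylated GST-cJun(1-79) served as substrate for JNK3 in HepG2 lysates stimulated with IL-1beta and TNF-alpha. ATP was 10 uM final, pH 7.6. Ser73 phosphorylation was quantified by AlphaScreen (680 nm excitation).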

[9] = target: 3',5'-cyclic-AMP phosphodiesterase 4B (Homo sapiens) (UniProt Q07343); experiment: qHTS Assay for Inhibitors of PDE-IV (AID 607; active = well fitted activation curve with a large enough effect in the main read-out, with a control signal flat, not every such curve was filed as active; note: % of control where 0% means no effect)
Procedure, shortened: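 The readout is membrane depolarisation from a cAMP-sensing CNG channel, detected with a potential dye at ex 535/em 590. Cells were HEK293-derived (endogenous PDE-IV) at 1000 cells/well, titrated up to 22.9 uM final.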

[10] = qHTS Assay for Lipid Storage Modulators (AID 1519; calls by dose curve); settings: Drosophila S3 cells, BODIPY lipid droplet/cell ratio, laser cytometry, cells loaded with oleic acid
Procedure, shortened: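 Cells seeded at 5,000 per well were treated with compounds over a concentration series and loaded with oleic acid (400 uM, as added). Lipid droplet fluorescence (488 nm excitation, 500-530 nm channel) was read by laser-scanning cytometry and normalized to 20 uM Triacsin C.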

[11] = target: Ubiquitin carboxyl-terminal hydrolase 1 (Homo sapiens) (UniProt O94782); experiment: Inhibitors of USP1/UAF1: Pilot qHTS (AID 504865);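 note: rhodamine fluorescence freed from ubiquitin-rhodamine substrate followed over time; top concentration of the series differs between compounds; % is set by controls: 0 for no effect and ±100 for the full control effect; nearly all actives have a fitted effect of over 35% in size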
Procedure, shortened: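 In 50mM HEPES pH 7.8 containing 0.5mM EDTA, 1mM TCEP, 0.1 mg/ml BSA and 0.01% Tween-20, 1nM USP1/UAF1 is exposed to compound for 15 min, then Ub-Rho (150nM final) is added and fluorescence is read over time.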

[12] = target: DNA dC->dU-editing enzyme APOBEC-3G (Homo sapiens) (UniProt Q9HC16); experiment: qHTS for inhibitors of Vif-A3G interactions: Validation (AID 588379); note: 0% is about no effect
Procedure, shortened: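 Yellow fluorescence (Ex 488, Em 500-530) of Vif-coexpressing HeLa A3G-eYFP cells, scanned by Acumen cytometer, reports blocked A3G degradation. Cells plated at 700/well overnight at 37 deg C before compound addition, then a further overnight compound incubation at 37 deg C.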

Ubiquitin carboxyl-terminal hydrolase 1 (Homo sapiens), sequence (O94782 whole entry, looked up): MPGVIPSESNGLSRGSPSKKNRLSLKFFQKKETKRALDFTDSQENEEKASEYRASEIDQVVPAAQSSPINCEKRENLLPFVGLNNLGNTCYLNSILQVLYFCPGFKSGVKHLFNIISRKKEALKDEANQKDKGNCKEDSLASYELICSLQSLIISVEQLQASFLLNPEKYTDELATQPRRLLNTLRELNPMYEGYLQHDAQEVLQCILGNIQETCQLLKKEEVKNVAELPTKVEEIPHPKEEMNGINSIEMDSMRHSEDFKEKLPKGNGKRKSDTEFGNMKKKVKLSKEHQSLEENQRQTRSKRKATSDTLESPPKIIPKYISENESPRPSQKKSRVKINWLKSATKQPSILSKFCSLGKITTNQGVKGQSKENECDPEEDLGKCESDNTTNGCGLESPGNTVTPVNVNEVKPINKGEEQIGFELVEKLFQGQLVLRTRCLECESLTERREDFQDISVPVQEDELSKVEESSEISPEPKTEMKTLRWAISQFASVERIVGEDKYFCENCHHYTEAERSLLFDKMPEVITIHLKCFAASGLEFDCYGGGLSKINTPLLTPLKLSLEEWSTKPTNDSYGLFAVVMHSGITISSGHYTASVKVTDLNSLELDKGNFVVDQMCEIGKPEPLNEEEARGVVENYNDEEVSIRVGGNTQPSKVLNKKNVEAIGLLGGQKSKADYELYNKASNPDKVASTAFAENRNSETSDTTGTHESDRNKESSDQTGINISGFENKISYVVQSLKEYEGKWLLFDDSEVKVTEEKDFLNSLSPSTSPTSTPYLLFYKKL
3',5'-cyclic-AMP phosphodiesterase 4B (Homo sapiens), sequence (Q07343 whole entry, looked up): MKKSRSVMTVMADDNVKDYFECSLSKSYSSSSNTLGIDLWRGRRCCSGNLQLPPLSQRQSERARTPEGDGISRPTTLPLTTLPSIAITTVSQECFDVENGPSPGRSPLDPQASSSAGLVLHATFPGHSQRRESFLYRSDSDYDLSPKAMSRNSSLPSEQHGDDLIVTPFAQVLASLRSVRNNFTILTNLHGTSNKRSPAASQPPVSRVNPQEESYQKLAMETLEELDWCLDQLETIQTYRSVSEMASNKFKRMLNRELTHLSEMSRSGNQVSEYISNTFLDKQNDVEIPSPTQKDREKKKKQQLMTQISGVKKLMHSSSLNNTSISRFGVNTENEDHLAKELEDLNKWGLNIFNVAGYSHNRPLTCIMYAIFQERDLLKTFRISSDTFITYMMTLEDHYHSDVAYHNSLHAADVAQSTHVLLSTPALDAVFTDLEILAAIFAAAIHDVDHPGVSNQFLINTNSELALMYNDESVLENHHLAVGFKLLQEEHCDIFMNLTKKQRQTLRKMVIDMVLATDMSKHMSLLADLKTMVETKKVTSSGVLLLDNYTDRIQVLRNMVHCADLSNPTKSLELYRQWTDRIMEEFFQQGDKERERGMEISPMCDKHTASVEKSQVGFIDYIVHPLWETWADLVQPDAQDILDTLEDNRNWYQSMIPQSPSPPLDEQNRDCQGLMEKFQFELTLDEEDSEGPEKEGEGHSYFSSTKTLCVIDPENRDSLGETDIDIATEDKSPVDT
DNA dC->dU-editing enzyme APOBEC-3G (Homo sapiens), sequence (Q9HC16 whole entry, looked up): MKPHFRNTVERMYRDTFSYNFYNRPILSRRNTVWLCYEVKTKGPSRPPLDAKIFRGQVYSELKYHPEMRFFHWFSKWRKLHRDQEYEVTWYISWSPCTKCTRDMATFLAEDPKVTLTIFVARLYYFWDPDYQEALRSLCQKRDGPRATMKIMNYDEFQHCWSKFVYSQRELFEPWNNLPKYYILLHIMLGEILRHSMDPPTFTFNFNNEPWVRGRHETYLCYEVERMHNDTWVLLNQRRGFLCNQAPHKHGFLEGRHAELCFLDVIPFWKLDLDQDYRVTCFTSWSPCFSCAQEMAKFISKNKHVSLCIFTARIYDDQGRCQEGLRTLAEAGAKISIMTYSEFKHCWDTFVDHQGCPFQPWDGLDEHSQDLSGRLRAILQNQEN

CC(=O)[C@]12C[C@@H]3CCCN(C(=O)N[C@@H]1c1ccccc1)[C@@H]32
inactive: outcome [1] | outcome [2] | Potency [3] | outcome [4]

COC(=O)C1=C2CCCO[C@H]2[C@@H]2[C@@H](C)[C@H](OC)c3ccccc3[C@@H]12
inactive: outcome [1] | outcome [2] | outcome [4]

CCOC(=O)[C@]12C[C@]3(OC)CCN(C(=O)N[C@@H]1c1ccccc1)[C@@H]32
inactive: outcome [1] | outcome [2] | Potency [3] | outcome [4]

CC(=O)[C@]12C[C@]3(C)CCCN(C(=O)N[C@@H]1c1ccccc1)C32 (some centres not stated)
inactive: outcome [1] | outcome [2] | Potency [3] | outcome [4]

C=C(C)C(=O)CP(=O)(OCC)OCC
inactive: outcome [1] | outcome [2] | Potency [3] | outcome [4]

COC(=O)[C@]12C[C@@H]3CCN(C(=O)N[C@@H]1c1ccccc1)[C@@]32C
inactive: outcome [1] | outcome [2] | Potency [3] | outcome [4]

COC(=O)C1=C2CCO[C@@H]2[C@H]2[C@@H](C)[C@H](OC)c3ccccc3[C@H]12
inactive: outcome [1] | outcome [2] | Potency [3] | outcome [4]

COC(=O)[C@@]12Cc3ccccc3[C@H]1C[C@H](C)[C@@H](C)N2C(=O)C(F)(F)F
inactive: outcome [2] | outcome [4]

COC(=O)C1c2c(n(C)c3ccccc23)[C@H]2[C@@H](C)[C@H](OC)c3ccccc3[C@@H]12 (some centres not stated)
inactive: outcome [2] | outcome [4]

C=CCN1CC[C@]23c4c5ccc(O)c4O[C@@H]2C(=O)CC[C@]3(O)[C@H]1C5
inactive: outcome [5] | activity change, negative = inhibition [6] -9.64% | outcome [7] | outcome [8] | Potency [9] | activity change, negative = inhibition ([10]; at 25.7 µM (top of the series)) -1.11% | activity change, negative = inhibition ([10]; at 57.5 µM (top of the series)) 5.83% | Potency [11] | Potency [12]
3.55% and 28.2%: max response ([10]; measured here: lipid channel max response)
1.84% and 18.9%: max response ([10]; measured here: cell count channel max response)
